Assay [1] has as its target Albumin (Bos taurus) (UniProt P02769). As to the kind of experiment: compounds binding labelled BSA control protein – biochemical, small-molecule microarray, Alexa647 label, 635/667 nm fluorescence, artefact control for SMM control protein annotation, profiling panel (AID 1118).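 Note: score merges 667 nm emission intensity and signal-to-noise per printed compound spot.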 Conditions: BSA-A647 binding, fluorescence 635 nm, higher = more signal.
A short description of assay [2]: probe aXIP binding to arrayed compounds – biochemical, NeuroSMM set, 635/667 nm fluorescence, primary screen (AID 1119).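 Note: probe is the protein aXip251-270 applied at 1 µg/mL to compound-printed slides; binding of probe to printed compounds measured as 667 nm fluorescence plus signal to noise.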 Conditions: small-molecule microarray, higher = more signal, called active from +8 up or from −8 down.
Assay [3] can be described thus: probe aNOTCH3 binding on compound microarray – biochemical, small-molecule microarray, 635/667 nm fluorescence, primary screen (AID 1120).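 Note: probe is a biotin-tagged antibody raised against NOTCH3 rather than NOTCH3 protein; score merges spot fluorescence near 667 nm with spot signal to noise.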 Conditions: higher = more signal.
Assay [4] can be described thus: probe aNOTCH2 binding on compound microarray – biochemical, small-molecule microarray, 635/667 nm fluorescence, primary screen (AID 1121).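 Note: score merges feature fluorescence read at 667 nm with its signal to noise.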 Conditions: higher = more signal.
The target of assay [5] is Carbonic anhydrase 2 (Homo sapiens) (UniProt P00918). Description: compounds binding carbonic anhydrase 2 – biochemical, small-molecule microarray, Alexa647-labelled CAII, profiling panel (AID 1122). Conditions: CAII-A647 binding fluorescence, higher = more signal.
Assay [6] can be described thus: COS7 lysate on small-molecule microarray, probe aHis, 635 nm (AID 1123).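 Note: z-score combines 667nm fluorescence intensity with signal-to-noise per printed compound spot.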 Conditions: COS7 cell lysate, fluorescence, higher = more signal.
The nature of assay [7]: probe aLAP1 signal on lysate-treated microarray – cell lysate, small-molecule microarray, COS7 lysate, primary screen (AID 1124).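 Note: lysate comes from COS7 cells expressing LAP1 and is applied at 0.3 µg/mL; score merges spot fluorescence near 667 nm with signal-to-noise over triplicate slides.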 Conditions: probe aLAP1, fluorescence, higher = more signal.
The test system of assay [8] is Sam68 (KHDRBS1). Description: compounds binding KHDRBS1 protein – biochemical, small-molecule microarray, 635 nm fluorescence, primary screen (AID 1125).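 Note: score merges 667 nm channel intensity with signal to noise over triplicate slides.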 Conditions: higher = more signal.
Assay [9] concerns Chordin-like protein 2 (CHRDL2). Description: compounds binding chordin-like 2 – biochemical, small-molecule microarray, 635 nm fluorescence, primary screen (AID 1126).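 Note: printed compound slides probed with Chrdl2 protein at 4 µg/mL for 1 h at 4 C; score merges 667 nm emission intensity with signal to noise over three replicate slides.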 Conditions: fluorescence 635 nm, higher = more signal.
The target of assay [10] is Concanavalin-A (Canavalia ensiformis) (UniProt P02866). As to the kind of experiment: compounds binding concanavalin A lectin – biochemical, small-molecule microarray, Alexa647 label, 635 nm, artefact control for SMM control protein annotation, primary screen (AID 1127).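 Note: z combines 667 nm emission intensity with signal-to-noise across three replicate slides.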 Conditions: ConA-A647 binding fluorescence, higher = more signal.
Assay [11] can be described thus: compounds binding Alexa647 anti-His antibody – biochemical, small-molecule microarray, 635 nm fluorescence, artefact control for SMM control protein annotation, primary screen (AID 1128).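 Note: score merges feature fluorescence with signal-to-noise for each printed compound spot.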 Conditions: higher = more signal.
Assay [12] has as its system Human papillomavirus type 1a E7 protein (residues 1-88). As to the kind of experiment: HPV1a E7 small-molecule binders, primary screen, biochemical, small-molecule microarray, residues 1-88, 635 nm (AID 1129). Conditions: small-molecule microarray binding, fluorescence 635 nm; higher = more signal.
Assay [13] addresses Focal adhesion kinase 1 (Homo sapiens) (UniProt Q05397). Description: PTK2 protein binding on printed compound slides – biochemical, small-molecule microarray, 635/667 nm fluorescence, BSA, DTT, primary screen (AID 1130).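 Note: composite of spot emission at 667 nm and signal to noise over triplicate slides.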 Conditions: 635 nm fluorescence, higher = more signal.
In assay [14] the test system is Fibrinogen (Alexa647-labelled). As to the kind of experiment: Alexa647-fibrinogen binding to printed small molecules – biochemical, small-molecule microarray, 635/667 nm fluorescence, artefact control for SMM control-protein annotation, profiling panel (AID 1131).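 Note: z-score merges 667 nm fluorescence with per-spot signal-to-noise over triplicate slides.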 Conditions: fibrinogen-A647 binding fluorescence, higher = more signal.
Assay [15] concerns the target Follistatin (Homo sapiens) (UniProt P19883). Description: FST protein binding to printed compounds – biochemical, small-molecule microarray, 635/667 nm fluorescence, primary screen (AID 1132). Conditions: 635 nm fluorescence, higher = more signal.
For assay [16], the target named is Fibroblast growth factor 2 (Homo sapiens) (UniProt P09038). As to the kind of experiment: basic fibroblast growth factor binding to printed compounds – biochemical, small-molecule microarray, 635/667 nm fluorescence, primary screen (AID 1133). Conditions: FGF2, fluorescence 635/667, higher = more signal.
A short description of assay [17]: JC-1 mitochondrial potential readout, lung cancer cells – cell-based, A549, JC-1 fluorescence, basal, 24 h, 100 nL, profiling panel (AID 1138).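 Note: A549 lung adenocarcinoma cells under basal conditions with no added stimulus; test concentration not given here.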 Conditions: higher = more signal.
Assay [18] has as its system Lefty1. As to the kind of experiment: Lefty1 protein binding to printed compounds – biochemical, small-molecule microarray, 635/667 nm fluorescence, primary screen (AID 1139). Conditions: fluorescence 635/667, higher = more signal.
Assay [19] has as its system wheat germ agglutinin (Triticum aestivum), Alexa647-labelled. As to the kind of experiment: Alexa647-WGA lectin binding to printed small molecules – biochemical, small-molecule microarray, 635/667 nm fluorescence, artefact control for SMM control-protein annotation, profiling panel (AID 1140).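 Note: score merges 667 nm feature emission with signal to noise over triplicate slides.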 Conditions: WGA-A647 binding, 635 nm fluorescence, higher = more signal.
Assay [20] concerns the target Luciferin 4-monooxygenase (Photinus pyralis) (UniProt P08659). Description: inhibition of purified Photinus pyralis luciferase – biochemical, luminescence, purified enzyme, 2006 set, primary screen (AID 1141).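 Note: cell-free assay with purified firefly luciferase at 100 ng per well in PBS; test concentration not given here.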 Conditions: purified firefly luciferase, SteadyGlo luminescence, 30 min; higher = more signal, called active from +8 up or from −8 down.

Calls of active or inactive are those of the source.

Chain of Concanavalin-A (Canavalia ensiformis) (P02866 whole entry, looked up): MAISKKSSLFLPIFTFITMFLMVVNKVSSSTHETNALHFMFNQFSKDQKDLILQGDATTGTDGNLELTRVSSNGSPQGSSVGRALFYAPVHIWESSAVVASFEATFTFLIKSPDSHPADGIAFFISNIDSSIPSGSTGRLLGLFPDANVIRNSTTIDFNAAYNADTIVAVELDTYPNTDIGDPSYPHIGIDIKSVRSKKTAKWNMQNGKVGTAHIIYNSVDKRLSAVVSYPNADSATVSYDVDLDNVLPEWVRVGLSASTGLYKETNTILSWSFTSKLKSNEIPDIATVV
Chain of Albumin (Bos taurus) (P02769 whole entry, looked up): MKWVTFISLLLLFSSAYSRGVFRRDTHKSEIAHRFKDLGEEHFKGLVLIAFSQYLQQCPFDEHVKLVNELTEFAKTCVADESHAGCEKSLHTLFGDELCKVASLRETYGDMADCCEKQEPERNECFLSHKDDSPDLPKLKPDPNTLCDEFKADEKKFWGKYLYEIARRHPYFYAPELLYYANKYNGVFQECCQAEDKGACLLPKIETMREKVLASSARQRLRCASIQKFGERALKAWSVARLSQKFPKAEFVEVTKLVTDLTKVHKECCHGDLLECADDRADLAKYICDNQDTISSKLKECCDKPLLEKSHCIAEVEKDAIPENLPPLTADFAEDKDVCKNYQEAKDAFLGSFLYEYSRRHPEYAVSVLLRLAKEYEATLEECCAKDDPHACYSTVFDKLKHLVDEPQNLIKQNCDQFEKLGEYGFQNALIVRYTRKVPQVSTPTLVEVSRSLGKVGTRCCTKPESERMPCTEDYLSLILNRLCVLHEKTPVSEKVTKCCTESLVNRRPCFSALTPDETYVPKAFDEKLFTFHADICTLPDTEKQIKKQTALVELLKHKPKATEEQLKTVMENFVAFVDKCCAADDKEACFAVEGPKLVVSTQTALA
Chain of Fibroblast growth factor 2 (Homo sapiens) (P09038 whole entry, looked up): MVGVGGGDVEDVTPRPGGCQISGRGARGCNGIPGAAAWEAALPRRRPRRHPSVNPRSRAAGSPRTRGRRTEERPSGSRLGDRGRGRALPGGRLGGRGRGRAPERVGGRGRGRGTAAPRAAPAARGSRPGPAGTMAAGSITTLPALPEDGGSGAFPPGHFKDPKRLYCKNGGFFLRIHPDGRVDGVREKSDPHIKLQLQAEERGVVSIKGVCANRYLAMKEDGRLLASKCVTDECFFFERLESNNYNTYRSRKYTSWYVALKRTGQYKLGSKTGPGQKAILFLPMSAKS
Chain of Luciferin 4-monooxygenase (Photinus pyralis) (P08659 whole entry, looked up): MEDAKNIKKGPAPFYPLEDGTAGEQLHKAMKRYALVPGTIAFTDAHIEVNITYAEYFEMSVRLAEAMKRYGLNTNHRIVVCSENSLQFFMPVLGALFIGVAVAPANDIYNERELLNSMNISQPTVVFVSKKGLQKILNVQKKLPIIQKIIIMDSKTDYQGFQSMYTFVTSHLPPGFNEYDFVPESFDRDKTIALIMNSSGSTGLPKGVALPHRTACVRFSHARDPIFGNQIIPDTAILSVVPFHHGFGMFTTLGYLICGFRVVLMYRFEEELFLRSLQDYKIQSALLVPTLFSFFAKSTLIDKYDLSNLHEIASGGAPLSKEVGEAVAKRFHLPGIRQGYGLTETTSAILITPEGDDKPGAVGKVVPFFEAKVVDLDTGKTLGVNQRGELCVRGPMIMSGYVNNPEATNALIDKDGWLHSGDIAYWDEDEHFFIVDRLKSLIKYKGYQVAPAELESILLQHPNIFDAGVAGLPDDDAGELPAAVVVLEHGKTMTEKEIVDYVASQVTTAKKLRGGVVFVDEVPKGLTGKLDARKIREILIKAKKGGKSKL
Chain of Follistatin (Homo sapiens) (P19883 whole entry, looked up): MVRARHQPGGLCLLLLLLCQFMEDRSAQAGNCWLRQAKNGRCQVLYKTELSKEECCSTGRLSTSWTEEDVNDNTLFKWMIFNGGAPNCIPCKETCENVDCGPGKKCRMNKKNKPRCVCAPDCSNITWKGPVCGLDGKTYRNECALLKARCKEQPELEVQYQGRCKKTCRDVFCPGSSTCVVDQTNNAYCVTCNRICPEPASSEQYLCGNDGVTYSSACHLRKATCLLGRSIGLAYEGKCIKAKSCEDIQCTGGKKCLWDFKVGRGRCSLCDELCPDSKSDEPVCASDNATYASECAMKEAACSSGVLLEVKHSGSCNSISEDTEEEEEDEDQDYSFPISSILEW
Chain of Focal adhesion kinase 1 (Homo sapiens) (Q05397 whole entry, looked up): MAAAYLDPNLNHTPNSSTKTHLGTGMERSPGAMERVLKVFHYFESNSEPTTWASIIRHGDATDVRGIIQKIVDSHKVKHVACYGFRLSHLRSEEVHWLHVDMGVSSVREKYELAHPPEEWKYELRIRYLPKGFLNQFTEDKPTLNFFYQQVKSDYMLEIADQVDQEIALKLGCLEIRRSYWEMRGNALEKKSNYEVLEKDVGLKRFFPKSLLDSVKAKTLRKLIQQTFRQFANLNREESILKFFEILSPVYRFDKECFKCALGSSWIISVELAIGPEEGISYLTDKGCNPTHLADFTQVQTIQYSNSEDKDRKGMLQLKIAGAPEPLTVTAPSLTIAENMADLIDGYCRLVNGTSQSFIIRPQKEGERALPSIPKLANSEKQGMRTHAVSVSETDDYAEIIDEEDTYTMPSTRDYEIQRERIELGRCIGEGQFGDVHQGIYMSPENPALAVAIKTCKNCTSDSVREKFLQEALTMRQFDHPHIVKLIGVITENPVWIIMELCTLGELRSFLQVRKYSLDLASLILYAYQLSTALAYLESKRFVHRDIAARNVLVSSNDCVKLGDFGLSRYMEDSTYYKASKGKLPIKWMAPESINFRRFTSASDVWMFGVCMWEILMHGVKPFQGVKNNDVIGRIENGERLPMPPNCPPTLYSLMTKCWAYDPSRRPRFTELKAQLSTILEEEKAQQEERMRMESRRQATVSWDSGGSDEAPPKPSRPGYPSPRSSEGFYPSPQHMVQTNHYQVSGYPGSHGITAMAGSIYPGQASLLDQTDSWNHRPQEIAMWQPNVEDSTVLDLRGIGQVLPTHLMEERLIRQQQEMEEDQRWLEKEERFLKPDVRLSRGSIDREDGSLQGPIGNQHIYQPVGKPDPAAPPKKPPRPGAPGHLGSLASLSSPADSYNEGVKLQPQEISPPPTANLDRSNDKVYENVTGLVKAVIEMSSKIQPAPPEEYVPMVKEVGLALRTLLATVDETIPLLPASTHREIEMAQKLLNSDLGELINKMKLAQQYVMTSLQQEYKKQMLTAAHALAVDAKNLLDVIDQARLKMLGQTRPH

For the molecule `COC(=O)C1=CC(c2ccc(CO)cc2)=CC(C2CC2)N(C)C=C1C(=O)OC` (stereo not given), the composite z-score is 0.965 in assay [1]; -0.0903 in [3]; -0.0617 in [4]; 0.874 in [5]; 1.73 in [6]; 0.969 in assay [7]. Also, the composite z-score in assay [8] was 0.862; in assay [9], -0.73; in assay [10] it was -0.0948; in [11], 0.822; in assay [12] it was -0.203; in [13] it was 0.883. Moreover, the composite z-score in assay [14] was 0.707; in [15] it was -0.743; in assay [16] it was -0.326; in [18] it was -0.615; in assay [19] it was 1.28. Moreover, in [2], the composite Z-score was 0.498 (inactive). Further, the z-score in assay [17] is 1.63; in [20], -1.8 (inactive).
With `O=C(O)[C@H]1C[C@H]2C(=O)NCC(=O)N2[C@H]1c1cccc(OCCO)c1`, the composite z-score in assay [1] is -0.542; in [3], 0.173; in assay [4] it was -0.126; in assay [5], 0.502; in [6], 0.787; in assay [7], -0.156. Also, the composite z-score is 0.89 in assay [8]; 0.0805 in [9]; 1.09 in assay [10]; 1.48 in assay [11]; 0.221 in assay [12]; 0.457 in [13]. Further, the composite z-score was 0.742 in [14]; 1.27 in [15]; 0.161 in assay [16]; -0.13 in [18]; 0.655 in assay [19]. Also, the composite Z-score in [2] was 0.0953 (inactive). Also, the figures for the z-score in assay [17] and in [20] were 1.14 and -1.6 (inactive), respectively.
Regarding `C=CCN1C(=O)[C@]2(O[C@H](CCn3cc([C@H](O)c4ccccc4)nn3)[C@@H]([Si](C)(C)c3ccc(OC)cc3)[C@@H]2C)c2cc(N3CCOC3=O)ccc21`, the composite z-score was 0.318 in [1]; -0.272 in [3]; -0.201 in assay [4]; 0.521 in assay [5]; 0.8 in assay [6]; 0.0004 in assay [7]. Also, the composite z-score in assay [8] was 0.745; in [9] it was -0.526; in [10] it was 0.804; in [11], 1.13; in assay [12] it was 1.13; in assay [13], 0.783. The composite z-score in assay [14] was 0.811; in assay [15], -0.447; in assay [16], -0.408; in assay [18] it was -0.351; in [19], 0.514. Also, the composite Z-score in assay [2] was 0.2 (inactive). In addition, the z-score is 1.89 in assay [17] and -0.678 (inactive) in assay [20].
Turning to `C=CCC(OC(C)=O)[C@@H]1[C@@H](N(Cc2cccc3ccccc23)C(=O)c2cccc3ccccc23)c2cc(OCCCO)ccc2N1C(=O)Cc1ccc(OC)cc1` (stereo not given in full), the composite z-score in assay [1] is 0.107; in assay [3], 0.128; in assay [4], -0.0797; in assay [5], 0.447; in assay [6], 1.04; in assay [7], 0.484. Besides, the composite z-score in assay [8] was 0.457; in [9], 0.0561; in assay [10], -0.653; in [11], 0.856; in assay [12], 0.0512; in [13], -0.0125. Further, the composite z-score turned out to be 0.263 in assay [14]; 0.921 in assay [15]; 0.103 in assay [16]; 0.306 in assay [18]; 0.655 in assay [19]. Besides, the composite Z-score in [2] was 0.464 (inactive). The z-score in [17] was 0.924; in assay [20] it was -0.378 (inactive).
Turning to `CC(C)C[C@@H]1NC(=O)[C@@]23C(=O)N[C@@H](Cc4ccccc4)C2[C@H](C)[C@@]2(C)O[C@H]2C3/C=C/CC/C=C/CNC(=O)[C@@H](C)NC1=O` (stereo not given in full), the composite z-score in assay [1] is -1.38; in assay [3], 0.0426; in assay [4] it was -0.179; in assay [5] it was -0.515; in assay [6] it was -0.262; in [7], 0.0036. Further, the composite z-score was 0.179 in assay [8]; 0.906 in assay [9]; 0.204 in assay [10]; -0.764 in assay [11]; -0.649 in assay [12]; 0.138 in [13]. The composite z-score in assay [14] was -0.875; in assay [15], 1.23; in assay [16], 1.12; in assay [18], 1.5; in [19] it was -0.578. Besides, the composite Z-score in assay [2] is -0.162 (inactive). Moreover, the results for the z-score in [17] and in assay [20] were -0.168 and -0.8 (inactive), respectively.

Values taken from PubChem BioAssay.
